Our source for the composite z-score and z-score values is PubChem BioAssay.

Active and inactive are the calls of the source.

The subject of test [1] is XIP peptide (Xip251-270) binding. The experiment in a line: XIP fragment 251-270 binding compounds – biochemical, small-molecule microarray, fluorescence 635/667 nm, 0.1 µg/mL protein, primary screen (AID 1182). The conditions noted are these: fluorescent protein binding, 635 nm, higher = more signal, called active from +8 up or from −8 down.
For the next test, the system named is XIP peptide (Xip251-270). The experiment in a line: compounds binding XIP fragment 251-270 – biochemical, small-molecule microarray, fluorescence 635/667 nm, 0.5 µg/mL protein, primary screen (AID 1183). The conditions noted are these: fluorescence 635 nm, higher = more signal.
Test [2] is described as follows: blood-stage malaria parasite viability loss – strain 3D7, DAPI fluorescence, 100 nL, primary screen (AID 1184).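 Also: parasites grown inside human red blood cells in medium with human serum.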 The conditions noted are these: P. falciparum 3D7 growth, 3 d, higher = more signal.
Test [3] has as its target Homeobox protein Hox-A13 (Mus musculus) (UniProt Q62424). The experiment in a line: disruptors of Hoxa13 oligonucleotide interaction – biochemical, fluorescence polarization, labeled oligonucleotide, primary screen (AID 1185). The conditions noted are these: Hoxa13:DNA binding, 15 min, higher = more signal, called active from +8 up or from −8 down. Background: Fluorescence polarisation rises when a labelled molecule tumbles more slowly, as on binding a larger partner.

Homeobox protein Hox-A13 (Mus musculus), sequence (Q62424 whole entry, looked up): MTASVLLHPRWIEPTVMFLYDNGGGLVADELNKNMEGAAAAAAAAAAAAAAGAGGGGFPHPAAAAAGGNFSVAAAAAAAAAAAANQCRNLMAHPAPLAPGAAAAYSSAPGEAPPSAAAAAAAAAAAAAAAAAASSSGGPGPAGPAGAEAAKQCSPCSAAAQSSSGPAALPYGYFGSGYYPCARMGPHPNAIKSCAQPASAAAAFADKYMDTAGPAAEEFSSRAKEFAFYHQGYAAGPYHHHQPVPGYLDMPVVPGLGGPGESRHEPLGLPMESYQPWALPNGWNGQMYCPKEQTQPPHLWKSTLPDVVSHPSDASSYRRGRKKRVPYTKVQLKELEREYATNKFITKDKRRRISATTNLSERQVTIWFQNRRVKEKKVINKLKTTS

For `CC(C)CON=C1[C@H]2CCn3c(=O)n(Cc4cc5c(cc4Cl)OCO5)c(=O)n3[C@H]2[C@H](O)[C@@H]2O[C@H]12`, the results for the composite z-score (in test [1]; with XIP peptide (Xip251-270)) were 0.26 (inactive) and 0.368, respectively. Besides, the results for the z-score in test [2] and in test [3] were -1.17 and 1.8 (inactive), respectively.
With `CON=C[C@@H](C)[C@H](OCc1ccccc1)C(C)C`, the composite z-score in test [1] was -0.372 (inactive); in the test on XIP peptide (Xip251-270), -0.647. Moreover, the z-score in test [2] was -1.11; in test [3], 3.84 (inactive).
For the compound `CCCCC#C[C@@H]1C=C[C@H](Oc2ccc(C(=O)OC)cc2)[C@@H](COC(=O)OCC)O1`, the composite z-score was -0.464 (inactive) in test [1] and 0.522 in the test with XIP peptide (Xip251-270). Also, the z-score in test [2] was -0.332; in test [3], -5.73 (inactive).
Turning to `CC(C)C[C@H](NC(=O)CCC1CC(OC(=O)NCc2cccc3ccccc23)CC2(CCCC(COC(=O)NCc3ccccc3)O2)O1)C(=O)NCC(c1ccccc1)c1ccccc1` (stereo partly drawn), the composite z-score in test [1] was -0.284 (inactive); in the test on XIP peptide (Xip251-270), 0.673. Also, the figures for the z-score in test [2] and in test [3] were -1.65 and -6.28 (inactive), respectively.
In the case of `CCCNC(=O)OC[C@H]1O[C@H](CCON=Cc2ccc(C(=O)N3[C@H](c4ccc(C)cc4)[C@@H](C)CC[C@H]3C(=O)OC)cc2)C=C[C@@H]1Oc1ccc(OC)cc1`, the composite z-score in test [1] is 0.236 (inactive); in the test on XIP peptide (Xip251-270), 0.257. Also, the z-score is -2.3 in test [2] and -2.32 (inactive) in test [3].
Turning to `C[C@@H]1C=CCC(=O)OC[C@H]2O[C@@H](C=C[C@@H]2O)[C@H](C)C=CCC(=O)OC1`, the composite z-score was 1 (inactive) in test [1] and 0.538 with XIP peptide (Xip251-270). Also, the z-score was 0.387 in test [2] and -0.659 (inactive) in test [3].
With `COc1ccc(O[C@H]2C=C[C@@H](c3ccccc3)O[C@@H]2COC(=O)CCC(C)=NOC(C)CN2CCCc3nc(C)c(C)cc32)cc1` (stereo partly drawn), the composite z-score in test [1] was 0.53 (inactive); with XIP peptide (Xip251-270), 0.552. The z-score in test [2] was -1.95; in test [3], -5.13 (inactive).
Take `C[C@@H]1CC[C@H]2C(=O)O[C@@H](Cc3ccccc3)CN2[C@H]1c1ccc(Br)cc1`: the figures for the composite z-score (in test [1]; in the test with XIP peptide (Xip251-270)) were 0.128 (inactive) and 0.174, respectively. Further, the z-score in test [2] was 0.209; in test [3] it was -1.7 (inactive).
In the same order, the values of `CC(CCN1CCc2nc(-c3ccccc3)c(-c3ccccc3)cc2C1)=NOC[C@@H](O)COCc1ccco1` are 1.58 (inactive), 0.54, 0.329 and -5.11 (inactive).
In the same order, the values of `CCOC(=O)[C@H](CC(C)C)NC(=O)CCC1CC(OC(=O)NCc2cccc3ccccc23)CC2(CCCC(COC(=O)NCCc3ccc(Cl)cc3)O2)O1` (stereo partly drawn) are -0.0551 (inactive), 0.111, -1.61 and -4.02 (inactive).
Take `COC(=O)CC=C[C@@H](C)[C@@H](C=NO[C@@H]1O[C@H](COC(C)=O)[C@@H](OC(C)=O)[C@H](OC(C)=O)[C@H]1OC(C)=O)OC`: the results for the composite z-score (in test [1]; in the test with XIP peptide (Xip251-270)) were -0.865 (inactive) and -0.17, respectively. The z-score in test [2] is -0.0925; in test [3], -2.16 (inactive).
Take `CCOC(=O)[C@H](Cc1ccccc1)NC(=O)CCC1CC(OC(=O)NCCc2ccc(F)cc2)CC2(CCCC(COC(=O)NCCc3ccc(Cl)cc3)O2)O1` (stereo partly drawn): the composite z-score in test [1] was -0.345 (inactive); with XIP peptide (Xip251-270), 0.348. Further, the z-score in test [2] was -1.84; in test [3], -3.08 (inactive).
Consider `O=C1[C@H]2[C@H]3[C@H](O)[C@H](O)CC(=NOCc4ccccc4)[C@@H]3CC[C@H]2C(=O)N1Cc1ccc2c(c1)OCO2`, for which the composite z-score in test [1] is 0.135 (inactive); with XIP peptide (Xip251-270), 0.2. Moreover, the values for the z-score in test [2] and in test [3] were -0.364 and -3.53 (inactive), respectively.
With `C#CCCCON=C1C[C@@H](O)[C@@H](O)[C@@H]2[C@@H]3C(=O)N(c4cccc(Oc5ccccc5)c4)C(=O)[C@@H]3CC[C@H]12`, the composite z-score in test [1] was 0.332 (inactive); with XIP peptide (Xip251-270), 0.507. In addition, the z-score in test [2] is 0.63; in test [3], 0.303 (inactive).
As for `O=C1C2=CC[C@H]3C(=O)N(c4cccc(Oc5ccccc5)c4)C(=O)[C@H]3[C@H]2[C@H](O)[C@@H]2O[C@H]12`, the composite z-score in test [1] was -0.0743 (inactive); in the test on XIP peptide (Xip251-270) it was 0.182. Moreover, the z-score was 0.86 in test [2] and -2.99 (inactive) in test [3].
For the compound `C=CC[C@@H]1C=C[C@H](ON=C[C@@H](C)[C@H](OCc2ccccc2)C(C)C)[C@@H](CO)O1`, the composite z-score in test [1] is 0.142 (inactive); with XIP peptide (Xip251-270) it was 0.256. The z-score in test [2] was 0.395; in test [3], -4.51 (inactive).
With `CC1O[C@H]2C3=C(C(=O)[C@@H]4O[C@@H]4[C@H]3O)[C@@H]1C1[C@@H](C)OC=C3[C@H](O)C4O[C@@H]4C(=NOCc4ccccc4)[C@]312` (stereo partly drawn), the figures for the composite z-score (in test [1]; with XIP peptide (Xip251-270)) were -0.319 (inactive) and 0.563, respectively. Also, the z-score is -0.352 in test [2] and -1.93 (inactive) in test [3].
In the case of `CCOC(=O)NN=C1C[C@@H](O)[C@@H](O)[C@@H]2[C@@H]3C(=O)N(c4cccc(Oc5ccccc5)c4)C(=O)[C@@H]3CC[C@@H]12`, the composite z-score in test [1] is 0.187 (inactive); in the test with XIP peptide (Xip251-270) it was 0.651. Also, the z-score in test [2] was -0.512; in test [3] it was -4.18 (inactive).
In the case of `C[C@H](ON=C1[C@H]2CCn3c(=O)n(-c4ccccc4)c(=O)n3[C@H]2[C@H](O)[C@@H]2O[C@H]12)c1cn([C@H](CO)Cc2ccccc2)nn1`, the composite z-score in test [1] is 2.76 (inactive); with XIP peptide (Xip251-270), 0.238. Further, the z-score in test [2] is 0.0242; in test [3] it was -3.02 (inactive).
The matching figures for `C#CCCCON=C1C[C@@H](O)[C@@H](O)[C@@H]2[C@@H]3C(=O)N(c4ccc(F)cc4F)C(=O)[C@@H]3CC[C@@H]12`: 0.76 (inactive), 0.0996, -0.217 and -3.13 (inactive).
Consider `COC(=O)[C@H](C)NC(=O)CCC1CC(OC(=O)NCCc2ccc(F)cc2)CC2(CCCC(COC(=O)NCc3cccc(C(F)(F)F)c3)O2)O1` (stereo partly drawn), for which the composite z-score in test [1] was 0.64 (inactive); with XIP peptide (Xip251-270), 0.517. Also, the z-score in test [2] is -0.506; in test [3], -6.12 (inactive).
`CCc1cc2c(nc1CC)CCN(CCC(C)=NO[C@H](C)c1cn([C@H](CO)Cc3ccccc3)nn1)C2`: the results for the composite z-score (in test [1]; in the test with XIP peptide (Xip251-270)) were 0.076 (inactive) and 0.284, respectively. For the same compound, the results for the z-score in test [2] and in test [3] were -1.91 and -5.78 (inactive), respectively.
